# Measured values: the supplement of paper PMC6609913
# Counter-ions that a name gives are not always drawn. ± gives the standard deviation of the averaged measurements. The full ranking holds about 1,300 compounds; the median of “normalised cell viability” is about 1, and the lowest 2% start at about 0.14. For the sample, the lowest values were picked, then their nearest neighbours and some compounds at random.
# Tested on: V-C8 (BRCA2-deficient hamster cells)
# Assay: normalised cell viability (fraction of plate median); higher = more viable cells (less toxic)
# Conditions: 5 µM
# In short: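 Hamster V-C8 cells lacking BRCA2 and V-C8 cells with BRCA2 restored were seeded in 96-well plates. Library drugs (10 mM DMSO stocks) were added 24 h later at 5 μM in 100 μl medium, next to DMSO control wells, for 3 days (screen 1) or 6 days (screen 2). Cell viability was read by resazurin assay, median-plate normalised (modified robust per cent of sample), and triplicate wells were averaged.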
SMILES,normalised cell viability (treatment time: 3 days),normalised cell viability (treatment time: 6 days)
CC(C)NCC(O)COc1ccc(CCOCC2CC2)cc1 (stereo unspecified) [Betaxolol hydrochloride],0.1577 ± 0.00096,0.136 ± 0.014
CN[C@@H]1[C@@H](O[C@H]2O[C@H](CO)[C@@H](N)[C@H](O)[C@H]2O)OC2C[C@@H](N)[C@@H](O[C@H]3[C@H](O)[C@@H](O)[C@H](N)C[C@@H]3N)OC2[C@@H]1O (stereo partly specified) [Apramycin],0.995 ± 0.057,1.03 ± 0.019
C#CCN[C@@H]1CCc2ccccc21 [Rasagiline],1.08 ± 0.055,1.06 ± 0.038
CN[C@@H]1[C@@H](O)[C@@H](O[C@@H]2[C@@H](O)[C@H](O[C@H]3OC(CN)=CC[C@H]3N)[C@@H](N)C[C@H]2N)OC[C@]1(C)O [Sisomicin sulfate],0.157 ± 0.0072,0.145 ± 0.0056
CC1=Nc2ccc(Cl)cc2S(=O)(=O)N1 [Diazoxide],0.95 ± 0.024,1.01 ± 0.054
O=C1CN(/N=C/c2ccc([N+](=O)[O-])o2)C(=O)N1 [Nitrofurantoin],0.937 ± 0.025,1.15 ± 0.29
CN1CCN(C2=Nc3ccccc3Oc3ccc(Cl)cc32)CC1 [Loxapine succinate],1.17 ± 0.063,1.15 ± 0.03
c1ccc2c(c1)CCCc1cc(NCCN3CCOCC3)nnc1-2,0.351 ± 0.016,0.496 ± 0.056
COc1cc2nc(N(C)CCCNC(=O)C3CCCO3)nc(N)c2cc1OC (stereo unspecified) [Alfuzosin hydrochloride],0.987 ± 0.056,1.08 ± 0.08
CC(=O)OCC(=O)[C@@]1(O)CC[C@H]2[C@@H]3CCC4=CC(=O)CC[C@]4(C)[C@@]3(F)[C@@H](O)C[C@@]21C [Fludrocortisone acetate],0.957 ± 0.08,1.11 ± 0.041
NC1CCN(c2nc3c(cc2F)c(=O)c(C(=O)O)cn3-c2ccc(F)cc2F)C1 (stereo unspecified) [Tosufloxacin hydrochloride],1.01 ± 0.048,1.08 ± 0.024
CNCCC=C1c2ccccc2C=Cc2ccccc21 [Norcyclobenzaprine],0.959 ± 0.045,0.835 ± 0.035
CCCCc1nc(Cl)c(CO)n1Cc1ccc(-c2ccccc2-c2nnn[nH]2)cc1 [Losartan],1.019 ± 0.0051,1.052 ± 0.0052
CC(C)(O)c1ccccc1CC[C@@H](SCC1(CC(=O)O)CC1)c1cccc(/C=C/c2ccc3ccc(Cl)cc3n2)c1 [Montelukast],1.09 ± 0.11,1.1 ± 0.052
CCCNC(C)(C)COC(=O)c1ccccc1 [Meprylcaine hydrochloride],1 ± 0.042,1.25 ± 0.47
Cc1cnc(C(=O)NCCc2ccc(S(=O)(=O)NC(=O)NC3CCCCC3)cc2)cn1 [Glipizide],1.093 ± 0.0089,1.13 ± 0.034
Clc1ccc(C(Cn2ccnc2)OCc2csc3c(Cl)cccc23)c(Cl)c1 (stereo unspecified) [Sertaconazole nitrate],0.737 ± 0.18,0.821 ± 0.12

SMILES,normalised cell viability (treatment time: 3 days),normalised cell viability (treatment time: 6 days)
CSc1ccc2c(c1)N(CCC1CCCCN1C)c1ccccc1S2 (stereo unspecified) [Thioridazine hydrochloride],0.121 ± 0.0035,0.0951 ± 0.0067
Nc1nc(=S)c2ncn([C@@H]3O[C@H](CO)[C@@H](O)[C@H]3O)c2[nH]1 [Thioguanosine],0.307 ± 0.013,0.28 ± 0.017
"O=C1c2cccc(O)c2C(=O)c2c(O)cccc21 [1,8-Dihydroxyanthraquinone]",0.838 ± 0.065,0.78 ± 0.021
c1ccc(CC2=NCCN2)cc1 [Tolazoline hydrochloride],1 ± 0.025,0.98 ± 0.038
Nc1ccn([C@@H]2O[C@H](CO)[C@@H](O)[C@@H]2O)c(=O)n1 [Cytarabine],0.206 ± 0.0091,0.196 ± 0.022
CC(C)/N=c1\cc2n(-c3ccc(Cl)cc3)c3ccccc3nc-2cc1Nc1ccc(Cl)cc1 [Clofazimine],0.148 ± 0.0016,0.133 ± 0.017
O=C1c2c(O)cccc2Cc2cccc(O)c21 [Anthralin],1.03 ± 0.019,1.003 ± 0.0083
CCSc1ccc2c(c1)N(CCCN1CCN(C)CC1)c1ccccc1S2 [Thiethylperazine dimalate],0.932 ± 0.029,1.1 ± 0.35
CN1CCCCC1CCN1c2ccccc2Sc2ccc([S+](C)[O-])cc21 (stereo unspecified) [Mesoridazine besylate],1.07 ± 0.07,1.07 ± 0.017
CC(C)NCC(O)COc1ccc(COCCOC(C)C)cc1 (stereo unspecified) [Bisoprolol fumarate],1.04 ± 0.044,1.16 ± 0.049
CC1=C(C(=O)O)N2C(=O)[C@@H](NC(=O)[C@H](N)c3ccccc3)[C@H]2SC1 [Cephalexin monohydrate],1.25 ± 0.026,1.09 ± 0.1
CCN(CC)C(=O)/C(C#N)=C/c1cc(O)c(O)c([N+](=O)[O-])c1 [Entacapone],0.957 ± 0.024,1.06 ± 0.059
C[n+]1ccccc1/C=N/O [Pralidoxime chloride],1.03 ± 0.029,1.02 ± 0.06
CCC(C)(CN(C)C)OC(=O)c1ccccc1 (stereo unspecified) [Amyleine hydrochloride],1.074 ± 0.0072,1.02 ± 0.036
Cc1cc(C2CCCCC2)n(O)c(=O)c1 [Ciclopirox ethanolamine],0.207 ± 0.012,0.23 ± 0.015
CCCCC(CC)CNC(=N)NC(=N)NCCCCCCNC(=N)NC(=N)NCC(CC)CCCC (stereo unspecified) [Alexidine dihydrochloride],0.124 ± 0.0044,0.132 ± 0.0043
